{"source": "the supplement of paper PMC6135742", "note": "Structures can show the parent of a compound that is named as a salt. In all, about 2,600 compounds were measured (“MBP+ mature oligodendrocyte number relative to DMSO vehicle control”: median about -0.34, highest 2% from about 13 on). Many of the other results were omitted from the sample, so the highest values are more common in it than they were.", "data": [{"system": "jimpy (Plp1 jimpy) mouse iPSC-derived oligodendrocyte progenitor cells", "assay": "MBP+ mature oligodendrocyte number relative to DMSO vehicle control (SDs above negative control mean); higher = more surviving jimpy oligodendrocytes (rescue)", "details": "10 µM; 3 days", "experimental": "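Primary phenotypic screen of >3,000 bioactive compounds (Selleck L1700 and Sigma LO1280 libraries) at a single dose of 10 µM. Compounds were added to jimpy (Plp1 mutant) mouse iPSC-derived OPCs at the start of thyroid hormone-induced oligodendrocyte differentiation, one well per compound in 384-well plates. After 3 days cells were stained for MBP, Sox10 and DAPI and imaged with an Operetta system. MBP+ oligodendrocyte number and total cell number were expressed as the number of SDs above the mean of the DMSO negative control on the same plate (n=16 control wells per plate). Hits were defined as >=4 SD for oligodendrocytes and >=2 SD for total cells.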", "values": [{"smiles": "OC1CCCCC1N1CCC(c2ccccc2)CC1", "note": "(racemic) [(±)-Vesamicol hydrochloride]", "MBP+ mature oligodendrocyte number": 15.7}, {"smiles": "CC(=O)OCC1=C(C(=O)[O-])N2C(=O)[C@@H](NC(=O)CCC[C@@H](N)C(=O)[O-])[C@H]2SC1.[Zn+2]", "note": "[Cephalosporin C zinc salt]", "MBP+ mature oligodendrocyte number": -0.943}, {"smiles": "CN1CC[C@]2(CCN3CCc4c(oc5ccccc45)[C@@H]3C2)N(C)C1=O", "MBP+ mature oligodendrocyte number": 1.72}, {"smiles": "CC(C)Oc1cccnc1N(C)C1CCN(Cc2ccccc2)CC1", "MBP+ mature oligodendrocyte number": 19.1}, {"smiles": "CN1CC[C@@]2(C)c3cc(O)ccc3N(C)C12", "note": "(single isomer, unassigned; (-)) [(-)-Eseroline fumarate]", "MBP+ mature oligodendrocyte number": -1.28}, {"smiles": "CCS(=O)(=O)Nc1cccc(C(=C2CCCCC2)c2cnc[nH]2)c1", "MBP+ mature oligodendrocyte number": 2.51}, {"smiles": "CCCC[N+]1(C)[C@@H]2C[C@@H](OC(=O)[C@H](CO)c3ccccc3)C[C@H]1[C@@H]1O[C@@H]12", "note": "(single isomer, unassigned; (-)) [(-)-Scopolamine,n-Butyl-, bromide]", "MBP+ mature oligodendrocyte number": -0.925}, {"smiles": "C[N+]1(C)[C@@H]2CC(OC(=O)[C@H](CO)c3ccccc3)C[C@H]1[C@@H]1O[C@@H]12", "note": "(single isomer, unassigned; (-)) [(-)-Scopolamine methyl nitrate]", "MBP+ mature oligodendrocyte number": 0.539}, {"smiles": "N[C@]1(C(=O)O)CC[C@H](C(=O)O)C1", "note": "(racemic) [trans-(±)-ACPD]", "MBP+ mature oligodendrocyte number": 0.981}, {"smiles": "CO[C@H]1CC[C@@H](O[C@H]2C[C@H]([C@]3(C)CC[C@]4(C[C@H](O)[C@@H](C)[C@@H]([C@@H](C)/C=C(\\C)C(=O)[C@H](C)C[C@H](C)C(=O)O)O4)O3)O[C@]3(O[C@@H]([C@H]4O[C@@](O)(CO)[C@H](C)C[C@@H]4C)C[C@@H]3C)[C@@H]2C)O[C@@H]1C", "note": "[Nanchangmycin]", "MBP+ mature oligodendrocyte number": "< -6.7"}, {"smiles": "COc1ccc2c(c1OC)C(=O)OC2C1c2cc3c(cc2CCN1C)OCO3", "note": "(single isomer, unassigned; (+)) [(+)-Hydrastine]", "MBP+ mature oligodendrocyte number": 1.13}, {"smiles": "CC(N)Cc1cccc(C(F)(F)F)c1", "note": "(single isomer, unassigned; (+)) [(+)-Norfenfluramine hydrochloride]", "MBP+ mature oligodendrocyte number": 0.753}, {"smiles": "NC(=O)c1ccc(OCC(O)CN2CC=C(c3ccc(F)cc3)CC2)cc1", "note": "(stereo not given)", "MBP+ mature oligodendrocyte number": 13.9}, {"smiles": "Cc1ccc2c(c1)C1(CCN(CCc3nc(-c4ccccc4)oc3C)CC1)OC(=O)N2", "MBP+ mature oligodendrocyte number": -2.6}, {"smiles": "COc1ccc2[nH]c3c(c2c1)CCNC3", "note": "[6-Methoxy-1,2,3,4-tetrahydro-9H-pyrido[3,4b] indole]", "MBP+ mature oligodendrocyte number": -0.315}]}]}
